Source: PubChem BioAssay (National Center for Advancing Translational Sciences (NCATS))
KB-V1 MDR tox = qHTS assay for MDR1-selective chemotherapeutics: Primary screen using the drug-selected MDR subline cells KB-V1; KB-V1 MDR cells viability, CellTiter-Glo, 72 h; 400,000 tested, 3.4% active; AID 1347076, 2019; Potency, µM (series often up to 46.1 µM), actives largely listed as cytotoxic; note: nearly all actives have a fitted effect of over 60% in size
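Cytotoxicity toward P-gp-expressing KB-V1 cells was determined as loss of CellTiter-Glo luminescence after 72 h at 37 degrees C. Compounds were tested in quantitative HTS format across a concentration range, with curves fitted to normalized data.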
TDP1 cell CPT = qHTS for Inhibitors of human tyrosyl-DNA phosphodiesterase 1 (TDP1): qHTS in cells in presence of CPT | AID 686979, 2013 | Potency, µM (series often up to 46.2 µM), for the others: at the highest dose activity change, negative = growth inhibition, usual class: inhibitors | chicken DT40 Tdp1-/-;hTDP1 cells + 20 nM CPT, ATP luminescence, 48 h | 420,000 tested, 12% active; note: nearly all actives have a fitted effect of over 55% in size
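Chicken DT40 Tdp1-/- cells complemented with human TDP1, 400 cells/well, exposed to compounds plus 20 nM camptothecin for at least 48 h at 37 C; viability read as ATP content by CellTiter-Glo luminescence.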
HT1080NT lethal = qHTS for induction of synthetic lethality in tumor cells producing 2HG: qHTS for the HT-1080-NT fibrosarcoma cell line | HT-1080-NT fibrosarcoma viability, CellTiter-Glo ATP luminescence, 48 h | Potency, µM (top dose mostly 46.1 µM), for inactives: top-dose activity, negative = less viability, actives largely listed as cytotoxic | 360,000 tested, 1.6% active;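 note: NT is the 2HG producing partner of a matched IDH1 knockdown line; 0% = DMSO-treated cells and -100% = media-only wells without cells; nearly all actives have a fitted effect of over 55% in size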
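Viability of the 2HG-overproducing fibrosarcoma line after 48 hours of compound exposure at 37 degrees C was determined by luminescence with CellTiter-Glo, and concentration-effect curves were then fitted and categorized.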
KB-3-1 cytotox = qHTS assay for MDR1-selective chemotherapeutics: Primary screen using the parental adenocarcinoma cell KB-3-1 | AID 1347075, 2019 | KB-3-1 viability, CellTiter-Glo ATP luminescence, 72 h | 400,000 tested, 1.4% active | Potency, µM (titrated, usually from 46.1 µM), most hits filed as cytotoxic; note: nearly all actives have a fitted effect of over 60% in size
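Cytotoxicity in the drug-sensitive parental line KB-3-1 was scored as loss of CellTiter-Glo luminescence following 72 h incubation with compound. Values come from curve fitting of normalized concentration-response data.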
HT1080 IDH1KD tx = qHTS for induction of synthetic lethality in tumor cells producing 2HG: qHTS for the HT-1080-IDH1KD cell line; HT-1080 IDH1 knockdown viability, ATP luminescence, 48 h; Potency, µM (highest dose often 46.1 µM), without a hit: top-dose activity, negative = toxicity, usual class: cytotoxic; 360,000 tested, 2% active; AID 686971, 2013;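 note: 0% = DMSO wells and -100% = cell-free medium wells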
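Cytotoxicity counter-line: IDH1KD HT-1080, 48 h, CellTiter-Glo. Curves classed by r2, magnitude and activity.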
DT40 TDP1 no CPT = qHTS for Inhibitors of human tyrosyl-DNA phosphodiesterase 1 (TDP1): qHTS in cells in absence of CPT. DT40 Tdp1-/- hTDP1 cells, no CPT, ATP luminescence, 48 h. Potency, µM (series often up to 46.2 µM), for the others: at the top dose activity change, negative = growth inhibition, hits mostly inhibitors. 420,000 tested, 15% active; note: nearly all actives have a fitted effect of over 55% in size
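Compound effects on proliferation are scored in DT40 Tdp1-/-;hTDP1 cells in the absence of CPT. ATP levels (CellTiter-Glo luminescence) are recorded after a ≥48 hr, 37 °C incubation.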
An asterisk follows results filed as active; i = inactive; ? = inconclusive; . = no result given; [ ] = dose if it differs, or a comment. Rows were chosen to be rich in hits. Some 19% of all compounds tested hit in one or more screens of this group. Calls come from the whole dose curve; as a rule, active = well fitted curve in the direction sought with a large enough effect; inconclusive = small, poorly fitted or top-dose-only effect, or another doubt; inactive = no such curve, though single readings can be large; an effect the other way counts as inactive or inconclusive. Unless noted, % is set by controls: 0 for no effect and ±100 for the full control effect; potency is the fitted concentration of half-maximal effect.

SMILES	KB-V1 MDR tox	TDP1 cell CPT	HT1080NT lethal	KB-3-1 cytotox	HT1080 IDH1KD tx	DT40 TDP1 no CPT
CCc1ccc(OCC(=O)N/N=C(\C)c2ccccc2OC(F)F)cc1	16µM*	16µM*	-11%	i	-8%	16µM*
O=C(OC1CC2CC1[C@H]1CCCCN1C2=O)N1CCCCC1 (some centres not stated)	i	0%	15%	i	1%	-14%
CCOC(=O)[C@]12CCC=C1N(Cc1ccccc1)C(=O)[C@H](CC(=O)N1CCOCC1)C2	i	-9%	19%	i	10%	-7%
O=C(Cc1ccc2c(c1)OCO2)NN=Cc1ccc([N+](=O)[O-])o1	23µM*	?	-12%	i	-21%	12µM*
O=[N+]([O-])c1ccc(O)c(Nc2ncnc3ccccc23)c1	i	-8%	4%	i	-3%	1%
CC(C)CNc1ncnc2c1ncn2[C@H]1CN(Cc2ccc3c(c2)OCO3)C[C@@H](CO)O1	i	?	?	i	23%	-23%
CCOc1cc(/C=N\NC(=O)c2ccc(C)nc2)ccc1OC(=O)c1ccc(F)cc1	i	-27%	-3%	i	-1%	?
O=C(/C=C/c1cccc(C(F)(F)F)c1)NNC(=O)c1ccncc1	i	-18%	-4%	i	2%	-7%
COc1cc2c(cc1OC)C(COc1ccc(F)cc1)N(C(C)=O)CC2 (configuration not stated)	i	-15%	-1%	i	-11%	0%
COc1cc(OC)cc(-c2c(C#Cc3ccsc3)c3cc(-c4ccc5cc[nH]c5c4)ccc3n2C)c1	i	?	6%	i	4%	?
CCN(CC)S(=O)(=O)c1ccc(/C=C/C(=O)OCC#N)cc1	i	-7%	1%	i	2%	-8%
CCCNC(=O)C1(C)CCN(Cc2cc(-c3ccccc3)on2)C1 (configuration not stated)	i	?	-1%	i	2%	15µM*
Fc1ccc(COc2ccc(Br)cc2CNCc2ccncc2)cc1	2.9µM*	?	-19%	i	?	?
FC(F)(F)c1nc(-c2cccs2)ncc1-c1nnnn1-c1ccc(Cl)cc1	16µM*	4.1µM*	?	?	?	2.9µM*
N#Cc1ccc(-c2nc3c4ccccc4ccn3c2Cc2cccc(Cl)c2)cc1	i	16µM*	1%	i	-9%	18µM*
CC(C)c1ccc(N2C=Nc3ccc(C(C)C)cc3C2)cc1	i	?	?	?	23µM*	?
Cc1c(NC(=O)c2nn(CC(C)C)c(=O)c3ccccc23)c(=O)n(-c2ccccc2)n1C	i	-2%	1%	i	11%	-14%
C=CC[N+]1(CC(=O)NCc2ccc(NC(C)=O)cc2)CCOCC1	i	4%	0%	i	9%	7%
CC(=O)Nc1c(O)cc(Br)c2nonc12	?	3%	.	i	.	-10%
Cc1ccc(OCCSc2nc(-c3ccccc3C)nc3cc(=O)[nH]n23)cc1Cl	i	16µM*	.	i	.	16µM*
C=C1CCC(OC(C)=O)/C(C)=C/CC2[C@H]1CC2(C)C (some centres not stated)	.	-20%	.	.	.	-12%
COc1cc(NC(=O)c2ccc(NC(=O)N3CCSc4ncccc43)cc2)cc(OC)c1	i	15µM*	.	i	.	13µM*
COc1cc(C(O)c2nc(-c3ccc(C)c(C)c3)cs2)ccc1F (configuration not stated)	i	?	?	i	?	?
CN(C)C(=O)c1ccc(-c2nc(Nc3ccc(F)cc3)c3ccccc3n2)cc1	.	?	.	.	.	23µM*
Cc1cccc(-c2nc3scc(CCNS(=O)(=O)c4ccc5c(c4)OCCO5)n3n2)c1	.	23µM*	.	.	.	?
SMILES	KB-V1 MDR tox	TDP1 cell CPT	HT1080NT lethal	KB-3-1 cytotox	HT1080 IDH1KD tx	DT40 TDP1 no CPT
COc1ccc(C2=CC(=O)OC(C)(c3ccccc3)O2)cc1 (configuration not stated)	16µM*	?	-16%	i	-26%	?
CC(C)(C)C(=O)CSc1nc2c(c(-c3cccs3)c1C#N)CCC2	i	?	-1%	i	0%	23µM*
Cc1nc(-c2ccccn2)sc1C(=O)O	i	-2%	10%	i	13%	-1%
COc1ccccc1NC(=O)CSc1nc2ccccc2nc1N1CC(C)OC(C)C1 (configuration not stated)	i	21µM*	-25%	i	-4%	?
C=CCn1c(SCC(=O)N2CCOCC2)nc2sc(C)c(C)c2c1=O	i	-19%	-19%	i	-3%	-29%
O=C(NCc1cccnc1)c1cc(C2CCCN(S(=O)(=O)c3cccc4cccnc34)C2)on1 (configuration not stated)	i	23µM*	5%	i	5%	21µM*
CCOc1ccc(-c2cc(-c3nc(-c4cc(OC)c(OC)c(OC)c4)no3)[nH]n2)cc1Cl	i	5.8µM*	.	i	.	3.3µM*
COc1ccc(C(=O)N2CCN(c3cccc(Cl)c3)CC2)cc1S(=O)(=O)NC1CC1	i	15µM*	?	?	?	15µM*
CCN(c1ccc(C)cc1C)S(=O)(=O)c1nnc(NC(=O)c2ccccc2OC)s1	.	?	.	.	.	16µM*
C[C@H](CO)N1C[C@H](C)[C@@H](CN(C)Cc2ccc3c(c2)OCCN3C)OCc2cnnn2CCCC1=O	i	?	-2%	i	-2%	-4%
